Data from PubChem BioAssay (Tox21).
Where “and” joins values, the source holds several entries; their conditions need not be identical. Equal entries are not always repeated. Records with an inconclusive call do not appear. Where a call stands in place of a potency, no number is given. Calls of active or inactive are those of the source. Unless noted, the call rests on the fitted dose curve; in most records, active means well fitted curve in the direction sought with a large enough effect in the repeat runs; inconclusive means weak or mixed curves; inactive means no such curve, though single readings can be large; an effect the other way counts as inactive or inconclusive.

What was measured:
[1] = qHTS assay to identify small molecule agonists of the constitutive androstane receptor (CAR) signaling pathway - cell viability counter screen (AID 1224836); further: nearly all actives have a fitted effect of over 45% in size; further: potency means the concentration at half of the fitted maximal effect
How it was run: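 Counter screen multiplexed with the CAR reporter readout: HepG2 cells co-transfected with hCAR and the CYP2B6-2.2kb construct receive a 15-concentration compound series and 0.75 uM PK11195 (final), then CellTiter-Fluor fluorescence is read after 23 h.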

[2] = qHTS assay to identify small molecule antagonists of the constitutive androstane receptor (CAR) signaling pathway - cell viability counter screen (AID 1224837); further: nearly all actives have a fitted effect of over 45% in size; further: potency means the concentration at half of the fitted maximal effect
How it was run: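 Counter screen run in HepG2-CYP2B6-hCAR cells: 4 hr settle, compound titration (15 concentrations) with 50 nM CITCO, 23 hr at 37 C/5% CO2, CellTiter-Fluor fluorescence.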

[3] = qHTS assay to identify small molecule antagonists of the estrogen related receptor signaling pathway with the pleiotropic PPARgamma coactivator (PGC) from Tox21 10K library - cell viability counter screen (AID 1224840; active means well fitted cell-killing curve with a large enough effect in the repeat runs, not every such curve was filed as active; further: nearly all actives have a fitted effect of over 40% in size; further: potency means the concentration at half of the fitted maximal effect)
How it was run: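 Following seeding of 2,000 PGC/ERR cells/well and 6 hours' incubation, test compounds were delivered in DMSO. The plates then sat 17.5 hours at 37 C before a fluorogenic live-cell protease reagent (CellTiter-Fluor) was read after 30 min.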

[4] = qHTS assay to identify small molecule antagonists of the estrogen related receptor signaling pathway with the pleiotropic PPARgamma coactivator (PGC) from Tox21 10K library (AID 1224841; call rule not given here; further: actives are mostly falling curves and most rising ones were filed inactive; nearly all actives have a fitted effect of over 50% in size; further: potency means the concentration at half of the fitted maximal effect)
How it was run: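 qHTS antagonist format: PGC/ERR cells, 2k/well, compound in DMSO by pin transfer after 6 h attachment, 18 h treatment at 37 C, One-Glo luminescence read at 30 min.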

[5] = qHTS assay to identify small molecule agonists of the estrogen related receptor signaling pathway with the pleiotropic PPARgamma coactivator (PGC) from Tox21 10K library (AID 1224842); further: nearly all actives have a fitted effect of over 15% in size; further: potency means the concentration at half of the fitted maximal effect
How it was run: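 Luminescence from One-Glo (30 min, room temperature) measured after PGC/ERR cells had 18 h at 37 C with pinned compound (23 nL in DMSO). Cells had been seeded at 2,000 per well and pre-incubated 6 h.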

[6] = qHTS assay to identify small molecule agonists of the hypoxia (HIF-1) signaling pathway - cell viability counter screen (AID 1224844; calls by dose curve; further: nearly all actives have a fitted effect of over 50% in size; further: potency means the concentration at half of the fitted maximal effect)
How it was run: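 Cells (HRE-bla ME-180, 2,000 per well) sat 5 hrs at 37C, got compound for 17 hrs, were read for CCF4-AM FRET, and were finally lysed with CellTiter-Glo for a 30 min room-temperature luminescence read.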

[7] = molecular target: Luciferin 4-monooxygenase (Photinus pyralis) (UniProt P08659); test: qHTS assay to identify small molecule inhibitors of firefly luciferase (AID 1224835); further: series mostly up to about 120 µM; nearly all actives have a fitted effect of over 25% in size
How it was run: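 Inhibition of purified Photinus luciferase is measured by luminescence. Substrate levels (D-luciferin, ATP) sit at their KM values. Each compound is tested in a concentration series.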

[8] = molecular target: Nuclear receptor subfamily 1 group I member 3 (Homo sapiens) (UniProt Q14994); test: qHTS assay to identify small molecule agonists of the constitutive androstane receptor (CAR) signaling pathway (AID 1224839); further: nearly all actives have a fitted effect of over 15% in size; further: potency means the concentration at half of the fitted maximal effect
How it was run: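 A 15-concentration quantitative screen uses HepG2 cells co-transfected stably with human CAR and CYP2B6-2.2kb reporter. Treatment lasts 24 h with 0.75 uM PK11195 final present; ONE-Glo luminescence is the signal.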

[9] = molecular target: Thyrotropin receptor (Homo sapiens) (UniProt P16473); test: qHTS assay to identify small molecule agonists of the thyroid stimulating hormone receptor (TSHR) signaling pathway (AID 1224843; calls by dose curve; further: nearly all actives have a fitted effect of over 45% in size; further: potency means the concentration at half of the fitted maximal effect)
How it was run: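 Screening of the Tox21 10K collection used HEK293 cells engineered with TSHR at 800 cells per well. After a 30-min room-temperature compound exposure, HTRF cAMP reagents were added and fluorescence recorded 1 h later.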

[10] = molecular target: Nuclear receptor subfamily 1 group I member 3 (Homo sapiens) (UniProt Q14994); test: qHTS assay to identify small molecule antagonists of the constitutive androstane receptor (CAR) signaling pathway (AID 1224838);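 further: HepG2 cells stably expressing hCAR with CYP2B6 luciferase reporter stimulated by CITCO; nearly all actives have a fitted effect of over 40% in size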; further: potency means the concentration at half of the fitted maximal effect
How it was run: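 Cell line: HepG2 double-stable for hCAR and CYP2B6-2.2kb reporter. Agonist: CITCO, 50 nM final. Compounds: 15 concentrations, 24 h, 37 C. Detection: ONE-Glo luminescence.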

Sequence of Nuclear receptor subfamily 1 group I member 3 (Homo sapiens) (Q14994 whole entry, looked up): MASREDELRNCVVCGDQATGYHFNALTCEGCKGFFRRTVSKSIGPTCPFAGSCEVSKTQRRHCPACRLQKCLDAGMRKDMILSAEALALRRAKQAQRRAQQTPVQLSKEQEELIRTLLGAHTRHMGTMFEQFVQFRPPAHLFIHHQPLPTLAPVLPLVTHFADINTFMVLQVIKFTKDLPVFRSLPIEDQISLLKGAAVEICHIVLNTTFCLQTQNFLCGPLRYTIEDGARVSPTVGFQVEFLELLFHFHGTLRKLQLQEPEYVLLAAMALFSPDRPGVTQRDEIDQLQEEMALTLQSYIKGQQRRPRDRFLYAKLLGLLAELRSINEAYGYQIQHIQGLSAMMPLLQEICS
Sequence of Thyrotropin receptor (Homo sapiens) (P16473 whole entry, looked up): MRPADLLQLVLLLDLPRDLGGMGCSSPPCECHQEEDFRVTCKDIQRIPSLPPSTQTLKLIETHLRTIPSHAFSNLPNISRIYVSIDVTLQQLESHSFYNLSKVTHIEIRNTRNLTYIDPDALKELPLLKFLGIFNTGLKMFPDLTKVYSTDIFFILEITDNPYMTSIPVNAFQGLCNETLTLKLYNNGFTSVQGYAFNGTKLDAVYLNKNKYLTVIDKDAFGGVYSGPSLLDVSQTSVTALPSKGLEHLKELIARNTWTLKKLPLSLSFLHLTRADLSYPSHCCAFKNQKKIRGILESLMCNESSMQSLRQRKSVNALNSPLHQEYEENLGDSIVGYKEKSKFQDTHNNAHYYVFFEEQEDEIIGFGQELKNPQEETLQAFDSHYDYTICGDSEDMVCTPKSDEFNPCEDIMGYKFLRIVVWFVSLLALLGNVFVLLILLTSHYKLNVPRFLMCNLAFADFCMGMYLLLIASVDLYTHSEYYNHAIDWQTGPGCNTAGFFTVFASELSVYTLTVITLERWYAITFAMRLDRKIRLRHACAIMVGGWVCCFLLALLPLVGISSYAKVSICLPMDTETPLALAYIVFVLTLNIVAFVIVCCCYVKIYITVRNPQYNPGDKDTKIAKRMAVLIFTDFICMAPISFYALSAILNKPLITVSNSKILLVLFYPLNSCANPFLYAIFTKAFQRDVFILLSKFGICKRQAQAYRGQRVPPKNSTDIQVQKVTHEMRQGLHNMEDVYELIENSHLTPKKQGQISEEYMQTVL
Sequence of Luciferin 4-monooxygenase (Photinus pyralis) (P08659 whole entry, looked up): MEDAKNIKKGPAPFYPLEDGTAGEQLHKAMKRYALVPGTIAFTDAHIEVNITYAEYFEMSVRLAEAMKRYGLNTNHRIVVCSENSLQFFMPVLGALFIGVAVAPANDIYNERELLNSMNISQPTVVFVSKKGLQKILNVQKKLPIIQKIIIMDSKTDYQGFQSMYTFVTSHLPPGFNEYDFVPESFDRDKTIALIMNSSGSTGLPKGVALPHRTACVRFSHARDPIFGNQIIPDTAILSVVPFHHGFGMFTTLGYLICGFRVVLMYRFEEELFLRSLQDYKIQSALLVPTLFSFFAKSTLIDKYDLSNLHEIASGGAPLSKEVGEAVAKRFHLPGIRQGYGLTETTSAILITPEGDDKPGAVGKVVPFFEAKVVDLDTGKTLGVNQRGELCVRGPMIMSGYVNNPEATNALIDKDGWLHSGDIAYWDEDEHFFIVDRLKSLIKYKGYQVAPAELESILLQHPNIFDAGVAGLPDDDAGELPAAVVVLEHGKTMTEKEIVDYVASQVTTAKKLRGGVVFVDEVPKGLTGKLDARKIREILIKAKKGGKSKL

On1ccccc1=S
Potency [1]: 1.21 µM (active) | Potency [2]: 0.762 µM (active) | Potency [3]: 0.605 µM (active) | Potency [4]: 3.4 µM (active) | Potency [5]: inactive | Potency [6]: 0.432 µM (active)

C[C@@H](NCCCc1cccc(C(F)(F)F)c1)c1cccc2ccccc12
Potency [7]: inactive | Potency [8]: inactive | Potency [4]: inactive | Potency [5]: inactive | Potency [9]: inactive | Potency [6]: 23.9 µM (active)

[Cl][Au]([Cl])[Cl]
Potency [1]: 7.7 µM (active) | Potency [2]: 3.86 µM (active) | Potency [3]: 7.7 µM (active) | Potency [5]: inactive | Potency [6]: 3.89 µM (active)

CC(C)(C)c1ccc(C(=O)CCCN2CCC(OC(c3ccccc3)c3ccccc3)CC2)cc1
Potency [1]: 29.8 µM (active) | Potency [2]: 29.8 µM (active) | Potency [8]: inactive | Potency [3]: 29.8 µM (active) | Potency [9]: 11.9 µM (active) | Potency [6]: 19 µM (active)

CCOC(=O)c1nc(C(Cl)(Cl)Cl)n(-c2ccc(Cl)cc2Cl)n1
Potency [7]: inactive | Potency [8]: inactive | Potency [5]: inactive

CCCCCCCCCCn1cc[n+](CCCCCCCCCC)c1C
Potency [1]: 30.7 µM (active) | Potency [2]: 54.5 µM (active) | Potency [10]: 30.7 µM (active) | Potency [8]: inactive | Potency [3]: 27.3 µM (active) | Potency [5]: inactive

CC1=C(/C=C/C(C)=C/C=C/C(C)=C/C=O)C(C)(C)CCC1
Potency [1]: 54.2 µM (active) | Potency [2]: 68.2 µM (active) | Potency [8]: 15.3 µM (active) | Potency [3]: 54.2 µM (active) | Potency [9]: 6.82 µM (active) | Potency [6]: 30.7 µM (active)

CN1CCC(Nc2ncc3ncnc(Nc4ccc(F)c(Cl)c4)c3n2)CC1
Potency [7]: inactive | Potency [8]: inactive | Potency [9]: inactive

Cc1cc(=O)oc2cc(N(C)C)ccc12
Potency [10]: inactive | Potency [8]: 61.1 µM (active) | Potency [4]: inactive | Potency [5]: inactive | Potency [9]: inactive

COc1cccc2c1C(=O)c1c(O)c3c(c(O)c1C2=O)C[C@@](O)(C(=O)CO)C[C@@H]3O[C@H]1C[C@H](N)[C@H](O[C@@H]2CCCCO2)[C@H](C)O1
Potency [1]: 7.5 µM (active) | Potency [2]: 8.41 µM (active) | Potency [10]: 0.944 µM (active) | Potency [8]: inactive | Potency [4]: inactive | Potency [5]: 0.422 µM (active) | Potency [9]: inactive

Oc1ccc2cc(SSc3ccc4cc(O)ccc4c3)ccc2c1
Potency [1]: inactive | Potency [2]: inactive | Potency [10]: inactive | Potency [4]: 48.6 µM (active) and 43.3 µM (active) | Potency [5]: inactive | Potency [9]: inactive | Potency [6]: inactive

C[n+]1ccn(Cc2ccccc2)c1
Potency [7]: inactive | Potency [3]: inactive | Potency [5]: inactive | Potency [9]: inactive | Potency [6]: inactive

Oc1ccc2c(c1)-c1ccccc1C2
Potency [1]: inactive | Potency [2]: inactive | Potency [10]: inactive | Potency [8]: 54.5 µM (active) | Potency [3]: inactive | Potency [4]: inactive | Potency [5]: inactive | Potency [9]: inactive

CCCCCCCCCCCCCCCCCC[N+](C)(C)Cc1ccccc1
Potency [1]: 55 µM (active) | Potency [2]: 55 µM (active) | Potency [10]: 49 µM (active) | Potency [8]: inactive | Potency [4]: 30.9 µM (active) | Potency [5]: inactive | Potency [9]: 55 µM (active)
